Inconclusive results are not listed. Active and inactive are the calls of the source. Calls follow the shape of the dose curve; as a rule, active = well fitted inhibition curve with a large enough effect; inconclusive = small, poorly fitted or top-dose-only effect; inactive = no such curve, though single readings can be large or run the other way.
experiment: Primary qHTS for small molecule stabilizers of the endoplasmic reticulum resident proteome: Secreted ER Calcium Modulated Protein (SERCaMP) assay (AID 1508630); conditions: SH-SY5Y GLuc-SERCaMP (Gaussia luciferase released on ER calcium loss) secretion, thapsigargin, luminescence; series mostly up to 38.4 µM; activity change, negative = inhibition: at the top concentration
Summary of the method: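 The SH-SY5Y reporter protocol was run at 3 concentrations up to 38.3 uM (primary) or 11 concentrations (follow-up): 16 h compound, 100 nM thapsigargin for 4 h, then extracellular luciferase luminescence.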
% is scaled to controls: 0 for no effect and ±100 for the full control effect.

Activity change, negative = inhibition, inactive:
CCCCCCCCCCCCCCC[C@@H](O)[C@H](CO)NC(C)=O -11.4% [at 3.88 µM]
Nc1nc2c(ncn2[C@@H]2O[C@H](COP(=O)(O)OP(=O)(O)OP(=O)(O)O)[C@@H](O)C2O)c(=O)[nH]1 (stereo not given in full) -32.6%
C=C1/C(=C\C=C2\CCCC3(C)C2CCC3C(C)/C=C/C(O)C2CC2)CC(O)CC1O (stereo not given) -27.8%
CCCCC[C@H](O)CC[C@H]1[C@H](O)CC(=O)[C@@H]1CCCCCCC(=O)O -15% [at 3.88 µM]
COC(=O)/C=C/c1cc(O)ccc1O -17.7%
CCCCCCCCCCCCC/C=C/[C@@H](O)[C@H](CO)NC(=O)CCCCCCC 18.1% [at 3.88 µM]
CC(C)c1cnc(NC(=O)Cc2ccccc2)s1 35.2%
CC1=C(/C=C/C(C)=C/C=C/C(C)=C\CO)C(C)(C)CCC1 -9.86%
CCC(=O)NC1Cc2ccccc2C(c2ccccc2)C1 (stereo not given) 3.58%
CS(=O)(=O)Nc1c(O)ccc2c1CCCC2C1=NCCN1 (stereo not given) -16.5%
CCCCCCCCCCOCCC(=O)O -6.7% [at 3.88 µM]
CCCCC/C=C\C/C=C\C/C=C\C/C=C\CCCC(=O)O[C@@H](CO)COCCCCCCCCCCCCCCCC -14% [at 3.88 µM]
COc1ccc2[nH]cc(CCNC(=O)C3CC3)c2c1 5.1%
Nc1ncc2[nH]cnc2n1 -16.2%
Nc1ncnc2c1ncn2[C@@H]1O[C@H](COP(=O)(O)OP(=O)(O)OC[C@H]2OC(O)[C@H](O)[C@@H]2O)[C@@H](O)[C@H]1O (stereo not given in full) -22.6%
COc1ccc(/C=C/C(=O)CC(=O)/C=C/c2cccc(O)c2OC)cc1O -17.2%
CCCCCCCCCCCCC/C=C/[C@@H](O)[C@H](CO)NCCCCCCCC -10.1% [at 3.88 µM]
CNC(=O)[C@H]1O[C@@H](n2cnc3c(N)ncnc32)[C@H](O)[C@@H]1O -32.2%
CC/C=C\C/C=C\C/C=C\CCCCCCCCCCCC(=O)O 10.3% [at 3.88 µM]
CCCCC/C=C\C/C=C\C/C=C\C=C\[C@@H](O)CCCC(=O)O -9.05% [at 0.478 µM]
CCCCCCCCCCCCC/C=C/[C@@H](O)[C@H](CO)NC(C)=O 1.43% [at 3.88 µM]
N[C@@]1(C(=O)O)CO[C@H]2[C@H](C(=O)O)[C@H]21 -23.8%
N[C@@H](Cn1c2c(c(=O)[nH]c1=O)CCC2)C(=O)O -35.2%
C[C@H](CCC(=O)O)C1CC[C@H]2C3CC[C@@H]4C[C@H](O)CC[C@]4(C)C3C[C@H](O)[C@]12C (stereo not given in full) 48.9%
C[C@@H](Cc1ccccc1)Nc1ncnc2c1ncn2[C@@H]1O[C@H](CO)[C@@H](O)[C@H]1O -0.981%
NS(=O)(=O)c1nn2cc(-c3ccccc3)nc2s1 -44.5%
OC[C@H]1O[C@@H](n2cnc3c(NC4CCCC4)nc(Cl)nc32)[C@H](O)[C@@H]1O -2.44%
CCCCCCCC/C=C\C/C=C\C/C=C\CCCC(=O)NCCO -21.6% [at 3.88 µM]
CCCCCCCC/C=C\C/C=C\C/C=C\CCCC(=O)O 18.3% [at 3.88 µM]
O=c1ncccn1[C@@H]1O[C@H](CO)C(O)[C@@H]1O (stereo not given in full) 23.1%
Nc1ccnc2c1ncn2[C@@H]1O[C@H](CO)[C@@H](O)[C@H]1O -30.1%
NCC(O)COc1cccc2ccccc12 (stereo not given) -18.2%
CC(C)C(NS(=O)(=O)c1ccc(-c2ccc(Br)cc2)cc1)C(=O)O (stereo not given) -22.9%
CCCCC/C=C\C/C=C\CCCCCCCC(N)=O -21% [at 3.88 µM]
CC(C)C(N)C(=O)O (stereo not given) -13.3%
CCCCC[C@H](O)/C=C/[C@H]1C=CC(=O)[C@@H]1CCCCCCC(=O)O -11.3% [at 3.88 µM]
CCCCC/C=C\C=C\[C@H](O)CCCCCCCC(=O)O 2.02% [at 0.478 µM]
N[C@@H](C(=O)O)[C@@H](CC(=O)O)c1ccc(Cl)cc1 -27.2%

Potency, inactive:
CC(=O)N[C@@H](CSC/C=C(\C)CCC=C(C)C)C(=O)O
CC(C)[C@H](O)CC[C@@H](C)C1CC[C@H]2C3CC=C4C[C@@H](O)CC[C@]4(C)C3CC[C@]12C (stereo not given in full)

Reference: PubChem BioAssay (NCATS)
